# In the library only some 2.4% were active in any assay of this set; here they are far more common.
# D2 PAM-1 = HTS Assay for Positive Allosteric Modulators of the Human D2 Dopamine Receptor: Primary Screen for Potentiators; HEK293 T-REx D2, calcium flux, EC20 dopamine potentiation; potentiation, % at 10 µM; actives 0.34% (n = 340,000);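 active means potentiation over 3 SD above the plate norm, cut at about 30% in these data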; further: 0% is about no effect
# Target sequence (P14416 whole entry, looked up): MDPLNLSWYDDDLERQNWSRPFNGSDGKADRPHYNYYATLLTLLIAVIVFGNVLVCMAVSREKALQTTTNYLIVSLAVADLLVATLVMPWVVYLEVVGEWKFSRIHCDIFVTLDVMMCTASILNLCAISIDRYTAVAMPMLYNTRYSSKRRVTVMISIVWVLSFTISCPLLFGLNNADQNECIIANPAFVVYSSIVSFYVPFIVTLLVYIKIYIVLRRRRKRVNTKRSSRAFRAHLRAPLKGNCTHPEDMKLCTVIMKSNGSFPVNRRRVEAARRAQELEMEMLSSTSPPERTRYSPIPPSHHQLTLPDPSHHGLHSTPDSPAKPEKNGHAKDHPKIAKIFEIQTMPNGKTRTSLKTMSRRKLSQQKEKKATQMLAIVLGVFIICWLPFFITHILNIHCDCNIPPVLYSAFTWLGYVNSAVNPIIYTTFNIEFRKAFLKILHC
#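 Potentiation of an EC20 dopamine calcium response is measured in a force-coupled, tetracycline-inducible Hek293 Trex D2 line. Compound-only kinetic reads over 180 s flag agonists before dopamine addition.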
# D2 ag-1 = Beta-Arrestin HTS for Positive Allosteric Modulators of the Human D2 Dopamine Receptor: Agonists. D(2) dopamine receptor (Homo sapiens), P14416. DiscoveRx PathHunter D2 beta-arrestin, luminescence, 90 min; 100% = 57 uM dopamine signal. actives 0.084% (n = 360,000). activation, % (test concentration not listed); in the data active means activation above about 40%; inconclusive means between about 15% and that limit
#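 DiscoveRx PathHunter D2 beta-arrestin cells (2,100/well) attached overnight, then compound-stimulated 90 min at 37 C in HBSS/10 mM HEPES/0.1% Tween-20 buffer; beta-galactosidase complementation read by luminescence after 1 h at ambient temperature. Dopamine 57 uM final (EC100) as control.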
# D2 antagonist = HTS Assay for Allosteric Antagonists of the Human D2 Dopamine Receptor: Primary Screen for Antagonists; D(2) dopamine receptor (Homo sapiens), P14416; HEK293 TREx D2 cells, calcium flux, dopamine EC80; inhibition, % at 10 µM; actives 2% (n = 340,000); AID 485344, 2010; in the data active means inhibition above about 30%; inactive means below that, where a call was filed; further: 0% is about no effect
#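 Measurement of antagonist activity uses fluorescent calcium dye in inducible HEK293 T-REx D2 cells: 10 s baseline, compound addition with 180 s read, EC80 dopamine addition with a further 180 s read.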
# D2 PAM-2 = Beta-Arrestin HTS for Positive Allosteric Modulators of the Human D2 Dopamine Receptor: Potentiators; D(2) dopamine receptor (Homo sapiens), P14416; DiscoveRx D2 beta-arrestin cells, luminescence, 90 min; 100% = 57 uM dopamine signal; potentiation, % (no concentration beside the values); actives 0.23% (n = 360,000); AID 624464, 2012; in the data active means potentiation above about 50%; inconclusive means mostly about 30% to 49%
#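 D2 cells co-treated with compound plus 50 nM dopamine (EC20) for 90 min at 37 deg C to detect potentiation. Beta-arrestin recruitment was read as enzyme-fragment luminescence after 1 h at ambient temperature. Full response was set by 57 uM dopamine.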
# D2 ag-2 = HTS Assay for Allosteric Agonists of the Human D2 Dopamine Receptor: Primary Screen for Agonists. D(2) dopamine receptor (Homo sapiens), P14416. HEK293 T-REx D2 cells, calcium flux agonist mode. activation, % at 2 µM. actives 0.53% (n = 340,000);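 active means activation over 3 SD above normal in the single-dose calcium agonist read, cut at about 30% in these data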; further: 0% is about no effect
#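 Tetracycline-induced HEK293 Trex cells with D2 receptor force-coupled to calcium signaling, plated overnight at 30 C and loaded with no-wash calcium dye. Calcium flux read kinetically for 180 s after compound addition; responses flag agonists.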
# The depositor's hits bear a star; ? = inconclusive; · = no result shown.
SMILES,D2 PAM-1,D2 ag-1,D2 antagonist,D2 PAM-2,D2 ag-2
O=C(NCCCN1CCN(c2ccccc2)CC1)C1CCCN(c2ncnc3c2nc2n3CCCCC2)C1 (centres undefined),-29,0,59*,-29,12
C=CCn1c(=S)[nH]c2scc(-c3ccc(C)o3)c2c1=O,11,-3,32*,-3,2
CCCc1nnc(SCC(=O)N2CCCCC2C)n1CC1CCCO1 (centres undefined),37*,-3,·,-7,·
CC(NC(=O)C1CCCN1C(=O)OC(C)(C)C)C(=O)OCc1ccccc1 (centres undefined),·,-5,·,1,·
Cc1cccc(N2CCN(C(=O)CN3C(=O)COc4ccc(S(=O)(=O)N5CCCCCC5)cc43)CC2)c1C,12,·,·,·,4
O=C(COC(=O)c1cc([N+](=O)[O-])ccc1N1CCOCC1)c1ccc(OC(F)F)cc1OC(F)F,-7,?,44*,-20,2
Cc1nc2c(o1)C(=O)c1ccccc1C2=Nc1ccccc1,·,?,·,51*,·
COc1cccc(CN2CCN(Cc3ccc(O)c(OC)c3)CC2CCO)c1 (centres undefined),-8,-5,36*,-18,1
CCc1ccccc1-n1c(-c2ccncc2)n[nH]c1=S,9,-2,70*,-16,0
Cc1nc2ncnn2c(C)c1CCC(=O)N1CCN(c2cccc(Cl)c2)CC1,0,·,·,·,·
O=[N+]([O-])c1ccc(N/N=C/c2ccccc2O)cc1,4,10,36*,-28,4
O=C1N[C@@H](Cc2cnc[nH]2)C(=O)N2CCC[C@@H]12,-1,-6,45*,-5,2
O=C(Cc1cccs1)NCCCc1ccccc1,-12,3,69*,13,0
COc1ccc(F)c(CN2CCN(CCc3ccccc3)C(CCO)C2)c1 (centres undefined),-5,2,-10,-12,1
Oc1c(CN2CCN(c3ccccc3)CC2)cc(Br)c2cccnc12,-26,1,59*,-18,4
CCn1cc([N+](=O)[O-])c(C(=O)N2N=C3/C(=C/c4cccs4)CCCC3C2c2cccs2)n1 (centres undefined),43*,-2,-6,-4,-1
Cc1ccc(NC(=O)Nc2nnc(N3CCCC3)s2)cc1C,3,·,·,·,4
COC(=O)c1nnn(CC(=O)Nc2cc(F)ccc2F)c1C(=O)OC,-3,·,·,·,-1
Cc1ccc2cccc(NC(=O)c3ccc(-c4ccc(Cl)cc4Cl)o3)c2n1,-2,·,·,·,-1
COc1ccccc1N1CCN(c2nc(-c3ccc(C)cc3)nc3ccccc23)CC1,12,·,·,·,0
Cc1cc(C(=O)OCC(=O)Nc2cc(S(=O)(=O)N(C)C)ccc2Cl)c2ccccc2n1,-14,-1,10,-6,0
CCOC(=O)c1csc(NC(=O)C(C)(C)C)n1,-6,-6,41*,-5,-1
CCCS(=O)(=O)N1CC(=O)N(c2cc(C)cc(C)c2)C(C)(C(=O)NC2CCCCCC2)C1 (centres undefined),1,·,·,·,0
CCOc1ccc(NC(=O)CN2CCN(c3ccccc3C)CC2)cc1S(=O)(=O)N1CCCC1,-26,-1,35*,-28,1
Cc1ccc(C)c(C(=O)O/N=C(\N)c2ccc(Br)cc2)c1,12,12,0,57*,-1
SMILES,D2 PAM-1,D2 ag-1,D2 antagonist,D2 PAM-2,D2 ag-2
COc1ccccc1NC(=O)CSc1oc(-c2ccccc2)nc1S(=O)(=O)c1ccccc1,22,·,·,·,0
CCOc1ccc(C(N)=O)cc1OC,58*,-3,13,-23,1
COc1ccccc1N1CCN(Cc2c[nH]c3ccccc23)CC1,-17,-1,48*,-20,0
Cc1ccccc1OCC(O)CN1CCN(C)CC1 (centres undefined),9,-6,-16,-7,-1
CCOC(=O)NN1C(=O)c2ccccc2NC1c1ccccn1 (centres undefined),·,-19,38*,-10,1
CCn1c(CNc2ccc(Cl)cc2)nnc1SCCN1CCCCC1,-27,-3,50*,-53,0
CCc1ccc(C2c3c(-c4cc(C)ccc4O)n[nH]c3C(=O)N2Cc2cccnc2)cc1 (centres undefined),12,·,·,·,2
CCOC(=O)C1=C(C)n2c(s/c(=C3\C(=O)Nc4ccccc43)c2=O)=NC1c1ccc(OC)cc1 (centres undefined),8,-3,40*,-37,0
COc1ccc(CCCc2nnc(SCC(=O)Nc3ccc(C)cc3)o2)cc1C,-11,·,·,·,1
Cc1ccc(C(=O)Nc2c(C(=O)NCc3ccc(Cl)cc3)sc3nc(C)cc(C)c23)cc1,5,·,·,·,0
CCC(=O)NC1CC2CCCC(C1)N2Cc1ccc(C)cc1 (centres undefined),-30,-3,93*,-78,0
N/C(=N\OC(=O)c1cccc(Br)c1)c1ccc(Br)cc1,-5,13,7,100*,0
COc1ccc(NC(=O)c2cc3cc(C)ccc3n2C)c(OC)c1,0,1,34*,-6,0
O=C(COc1ccc(Cl)cc1Cl)NC(=O)NC1CCCC1,-4,1,5,-10,-1
Cc1ccc(C)c(NC(=O)Cn2c(=O)n(Cc3ccc4c(c3)OCO4)c(=O)c3oc4ccccc4c32)c1,2,·,·,·,0
Cc1sc2nc3ccc(N4CCCCC4)nn3c(=O)c2c1C,-9,-12,37*,-2,1
O=C(CCS(=O)(=O)c1cc2c3c(c1)CCN3C(=O)CC2)NCc1ccc(F)cc1,-4,·,·,·,·
CCOC(=O)c1[nH]c(C)c(CCC(=O)Nc2cccc(C(F)(F)F)c2)c1C,-3,·,·,·,-1
Cc1cccc(N2CCN(C(=O)Cn3nc(C)c4sc5ccccc5c4c3=O)CC2)c1C,1,·,·,·,0
NC(Cc1ccccc1)c1csc(Nc2nccc(C(F)(F)F)n2)n1 (centres undefined),·,6,·,-5,·
CC(C)CCNc1nc(N)c([N+](=O)[O-])c(NCC2CCCO2)n1 (centres undefined),2,2,24,-31,32*
OCCNCCOc1ccccc1-c1ccccc1,-10,2,66*,-24,3
COC(=O)c1cccnc1-n1c(=O)c2cccnc2n(CC(=O)Nc2cccc(C)c2)c1=O,2,·,·,·,0
CCOC(=O)c1ccc2c(c1)N(CC(=O)N1CCCC1)C(=O)C(C)(C)O2,45*,-3,-2,-15,0
